Measurements published in PubChem BioAssay AID1159580 (chemical genetic matrix, 2015).
Where “and” joins values, the source holds several entries; their conditions need not be identical. Identical values can stand only once. Hit rate of the full screen: of about 5,500 compounds, about 2,000 (36%) were called active. Roughly 18% stayed inconclusive and do not appear here. No stated cut-off is given here; in the data, active means normalized growth mostly below about 0.91 (no sharp cut-off); inconclusive means no clear call, values can overlap the other calls; inactive means mostly above about 0.92. This is one part of the list.

Assay: chemical genetic growth profiling, strain panel (AID 1159580);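 further: tested at 20 µM; growth read once vehicle control cultures reached saturation at 30 °C; 1 = growth at the plate median or of vehicle wells; lower values mean less growth of the strain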
Conditions: S. cerevisiae deletion strains, growth OD

Measured: normalized growth

COc1cc2c(cc1O)CC1c3c(cc(O)c(OC)c3-2)CCN1C (centres undefined)
inactive: locus YAL021C, strain ccr4, hits give low values 1.02 | locus YAL026C, strain drs2, hits give low values 1.03 | locus YAL030W, strain snc1, hits give low values 1.01 | locus YBL061C, strain skt5, hits give low values 1.02 | locus YBR009C, strain hhf1, hits give low values 1.03 | locus YBR021W, strain FUR4, hits give low values 0.993 | locus YBR023C, strain chs3, hits give low values 1.02 | locus YBR171W, strain sec66, hits give low values 1.01 | locus YBR229C, strain ROT2, hits give low values 0.999 | locus YBR231C, strain swc5, hits give low values 1.01 | locus YBR279W, strain paf1, hits give low values 1.01 | locus YCL011C, strain gbp2, hits give low values 1.02 | locus YCL016C, strain dcc1, hits give low values 1 | locus YCL029C, strain bik1, hits give low values 0.994 | locus YCL061C, strain MRC1, hits give low values 1.01 | locus YCL069W, strain vba3, hits give low values 1.01 | locus YCR088W, strain abp1, hits give low values 1.01 | locus YDL005C, strain med2, hits give low values 1.03 | locus YDL035C, strain GPR1, hits give low values 1 | locus YDL040C, strain nat1, hits give low values 1.01 | locus YDL074C, strain BRE1, hits give low values 1 | locus YDL101C, strain DUN1, hits give low values 0.996 | locus YDL185W, strain tfp1, hits give low values 0.991 | locus YDL192W, strain arf1, hits give low values 0.996 | locus YDR001C, strain nth1, hits give low values 1.01 | locus YDR069C, strain doa4, hits give low values 1.04 | locus YDR101C, strain arx1, hits give low values 0.98 | locus YDR137W, strain rgp1, hits give low values 1.04 | locus YDR159W, strain sac3, hits give low values 1.04 | locus YDR162C, strain NBP2, hits give low values 1 | locus YDR195W, strain ref2 0.999 | locus YDR297W, strain sur2, hits give low values 1.01 | locus YDR318W, strain mcm21, hits give low values 1 | locus YDR334W, strain swr1, hits give low values 1.01 | locus YDR335W, strain msn5, hits give low values 1.01 | locus YDR388W, hits give low values 0.996 | locus YDR392W, strain spt3, hits give low values 0.95 | locus YDR502C, strain sam2, hits give low values 0.993 | locus YEL003W, strain gim4, hits give low values 1.02 | locus YEL037C, strain rad23, hits give low values 1.01 | locus YEL061C, strain CIN8 (second series), hits give low values 1.01 | locus YEL061C, strain CIN8, hits give low values 0.998 | locus YER015W, strain faa2, hits give low values 1.01 | locus YER016W, strain bim1, hits give low values 1.02 | locus YER110C, hits give low values 0.997 | locus YER111C, strain swi4, hits give low values 1.01 | locus YER155C, strain BEM2 (second series), hits give low values 1.03 | locus YER155C, strain BEM2, hits give low values 1 | locus YER167W, strain BCK2, hits give low values 1 | locus YFR010W, strain ubp6, hits give low values 1.02 | locus YGL078C, strain dbp3, hits give low values 0.997 | locus YGL086W, strain mad1, hits give low values 0.978 | locus YGL167C, strain pmr1, hits give low values 1 | locus YGL173C, strain kem1, hits give low values 1.02 | locus YGL227W, strain vid30, hits give low values 1.02 | locus YGL240W, strain doc1, hits give low values 1.01 | locus YGL248W, strain PDE1, hits give low values 1.01 | locus YGL253W, strain hxk2, hits give low values 1 | locus YGR135W, strain pre9, hits give low values 0.986 | locus YGR252W, strain gcn5, hits give low values 0.917 | locus YHR013C, strain ard1, hits give low values 1 | locus YHR027C, strain rpn1, hits give low values 1.02 | locus YHR030C, strain SLT2, hits give low values 1.01 and 0.986 | locus YHR079C, strain IRE1 (second series), hits give low values 0.993 | locus YHR079C, strain IRE1, hits give low values 1.01 | locus YHR094C, strain hxt1, hits give low values 1 | locus YHR129C, strain ARP1, hits give low values 0.994 | locus YHR142W, strain chs7, hits give low values 0.996 | locus YHR200W, strain rpn10, hits give low values 0.988 | locus YIL066C, strain RNR3, hits give low values 1.01 | locus YIL073C, strain SPO22, hits give low values 1.03 | locus YIL125W, strain kgd1, hits give low values 0.986 | locus YIR030C, strain dcg1, hits give low values 0.992 | locus YJL092W, strain hpr5, hits give low values 1.01 | locus YJL095W, strain BCK1 (second series), hits give low values 0.988 | locus YJL095W, strain BCK1, hits give low values 1.01 and 0.996 | locus YJL115W, strain asf1, hits give low values 1.02 | locus YJL129C, strain trk1, hits give low values 1.02 | locus YJL134W, strain LCB3, hits give low values 1.01 | locus YJL154C, strain vps35, hits give low values 1.01 | locus YJL164C, strain tpk1, hits give low values 1.01 | locus YJL166W, strain qcr8, hits give low values 1.01 | locus YJL168C, strain set2, hits give low values 0.988 | locus YJL187C, strain SWE1 (second series), hits give low values 0.998 | locus YJL187C, strain SWE1, hits give low values 1 | locus YJR043C, strain POL32, hits give low values 0.987 | locus YJR066W, strain TOR1, hits give low values 0.946 | locus YJR075W, strain HOC1, hits give low values 1.01 | locus YKL009W, strain mrt4, hits give low values 1 | locus YKL068W, hits give low values 1.01 | locus YKL085W, strain MDH1 (second series), hits give low values 0.994 | locus YKL085W, strain MDH1, hits give low values 0.994 | locus YKL160W, strain elf1, hits give low values 1.01 | locus YKR001C, strain vps1, hits give low values 1.01 | locus YKR026C, strain gcn3, hits give low values 0.983 | locus YKR091W, strain srl3, hits give low values 1.01 | locus YLL001W, strain dnm1, hits give low values 1 | locus YLL026W, hits give low values 1.02 | locus YLL041C, strain sdh2, hits give low values 1.01 | locus YLR027C, strain aat2, hits give low values 1.01 | locus YLR039C, strain RIC1, hits give low values 1.01 | locus YLR058C, strain SHM2, hits give low values 1.01 | locus YLR102C, strain apc9, hits give low values 0.998 | locus YLR113W, strain HOG1, hits give low values 0.994 | locus YLR221C, strain rsa3, hits give low values 1.01 | locus YLR258W, strain gsy2, hits give low values 1.02 | locus YLR262C, strain YPT6 (second series), hits give low values 1.03 | locus YLR262C, strain YPT6, hits give low values 1.01 | locus YLR268W, strain sec22, hits give low values 0.976 | locus YLR320W, strain mms22, hits give low values 1.02 | locus YLR330W, strain CHS5, hits give low values 1.01 | locus YLR342W, strain FKS1 (second series), hits give low values 0.998 | locus YLR342W, strain FKS1, hits give low values 1 | locus YLR357W, strain rsc2, hits give low values 1.04 | locus YLR370C, strain arc18, hits give low values 1.03 | locus YLR371W, strain rom2, hits give low values 0.996 | locus YLR384C, strain iki3, hits give low values 1.02 | locus YLR418C, strain cdc73, hits give low values 0.98 | locus YML016C, strain PPZ1, hits give low values 1 | locus YML032C, strain rad52, hits give low values 1 | locus YML120C, strain ndi1, hits give low values 1.01 | locus YML124C, strain tub3, hits give low values 0.992 | locus YMR058W, strain fet3, hits give low values 1.01 | locus YMR078C, strain ctf18, hits give low values 1 | locus YMR125W, strain sto1, hits give low values 1.03 | locus YMR129W, hits give low values 1.03 | locus YMR205C, strain PFK2, hits give low values 1.05 | locus YMR223W, strain ubp8, hits give low values 0.986 | locus YMR231W, strain pep5, hits give low values 1.01 | locus YMR263W, strain SAP30, hits give low values 1 | locus YMR307W, strain GAS1, hits give low values 0.997 | locus YNL067W, strain RPL9B, hits give low values 0.998 | locus YNL071W, strain lat1, hits give low values 1.02 | locus YNL183C, strain NPR1, hits give low values 0.951 | locus YNL209W, strain ssb2, hits give low values 1.01 | locus YNL233W, strain BNI4, hits give low values 0.992 | locus YNL248C, strain rpa49, hits give low values 1 | locus YNL250W, strain rad50, hits give low values 1 | locus YNL271C, strain bni1, hits give low values 0.992 | locus YNL298W, strain CLA4, hits give low values 0.995 | locus YNL307C, strain MCK1, hits give low values 0.994 | locus YNL322C, strain KRE1 (second series), hits give low values 1.01 | locus YNL322C, strain KRE1, hits give low values 1 | locus YNR049C, strain mso1, hits give low values 1.01 | locus YNR052C, strain pop2, hits give low values 1.01 | locus YOL012C, strain htz1 0.764 | locus YOL147C, strain pex11, hits give low values 0.998 | locus YOR001W, strain rrp6, hits give low values 1.01 | locus YOR061W, strain CKA2, hits give low values 1.01 | locus YOR069W, strain VPS5, hits give low values 1 | locus YOR070C, strain gyp1, hits give low values 1.02 | locus YOR080W, strain dia2, hits give low values 1.01 | locus YOR083W, strain WHI5, hits give low values 0.997 | locus YOR106W, strain vam3, hits give low values 1.03 | locus YOR136W, strain idh2, hits give low values 0.99 | locus YOR144C, strain elg1, hits give low values 0.993 | locus YOR184W, strain ser1, hits give low values 0.992 | locus YOR231W, strain MKK1, hits give low values 1 | locus YOR265W, strain rbl2, hits give low values 1 | locus YOR270C, strain vph1, hits give low values 1.06 | locus YOR290C, strain snf2, hits give low values 0.999 | locus YOR316C, strain cot1, hits give low values 1 | locus YPL051W, strain arl3, hits give low values 0.994 | locus YPL055C, strain LGE1, hits give low values 0.988 | locus YPL078C, strain atp4, hits give low values 1.01 | locus YPL106C, strain sse1, hits give low values 1.04 | locus YPL240C, strain hsp82, hits give low values 1.01 | locus YPL241C, strain CIN2, hits give low values 1 | locus YPL256C, strain CLN2, hits give low values 0.961 | locus YPR119W, strain clb2, hits give low values 0.998 | locus YPR141C, strain kar3, hits give low values 0.985 | locus YPR163C, strain tif3, hits give low values 0.996 | locus YPR167C, strain met16, hits give low values 1 | strain wtn01, hits give low values 0.97
